Experimental data reported in PubChem BioAssay (NCATS).
Inconclusive results are not listed. Values without a mark were called inactive. The source made the active and inactive calls. Calls follow the shape of the dose curve; as a rule, active = well fitted inhibition curve with a large enough effect; inconclusive = small, poorly fitted or top-dose-only effect; inactive = flat fitted curve, though single readings scatter.

Test system: NIH3T3
Experiment: Cytotoxic Profiling of Annotated Libraries Using Quantitative High-Throughput Screening (AID 1296008); also: nearly all actives have a fitted effect of over 60% in size
Details: Five cell lines viability, CellTiter-Glo ATP luminescence, 48-72 h; max response: hits give low values
How it was run: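 Compounds were pin-transferred onto cells and incubated 48 or 72 hr at 37 degree Celsius, 95% humidity. CellTiter-Glo was added, plates sat 10 min at room temperature, then ATP-coupled luminescence was imaged as the viability read-out.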
% is scaled to controls: 0 for no effect and ±100 for the full control effect; potency is read from the fitted curve at half-maximal effect.

How did the max response turn out when `CC(=O)Nc1ccc(OC[C@](C)(O)C(=O)Nc2ccc([N+](=O)[O-])c(C(F)(F)F)c2)cc1` was run?
Its max response is 2.34%.

And the outcome?
The outcome was “inactive”.

With `CCCCCCCCCC(CC)c1ccc(S(=O)(=O)O)cc1` (centres undefined) as the compound, how does the max response read?
Its max response is -1.31%.

For `Nc1ccc(Sc2ccc(N)cc2)cc1`, which max response is on record?
The max response was -12.3%.

Which max response does the source give for `CC(O)CN1CCN(CC(=O)[O-])CCN(CC(=O)[O-])CCN(CC(=O)[O-])CC1.[Gd+3]` (centres undefined) here?
Its max response is -1.05%.

For `CN1CCN(c2ccc([N+](=O)[O-])c3no[n+]([O-])c23)CC1`, which max response is on record?
Its max response is 0.637%.

What about the outcome of the same compound?
Its outcome is “inactive”.

How did the max response turn out when `O=C(O)COc1nc(Cl)c(Cl)cc1Cl` was run?
Its max response is -4.26%.

Which Potency does the source give for `CO/C=C(/C(=O)OC)c1ccccc1Oc1cc(Oc2ccccc2C#N)ncn1` here?
Its Potency is 6.86 µM (active).

For `CS(=O)(=O)c1ccc(C(=O)C2C(=O)CCCC2=O)c([N+](=O)[O-])c1`, which max response is on record?
The max response was 4.33%.

How did the max response turn out when `CCOP(=O)(NC(C)C)Oc1ccc(SC)c(C)c1` (centres undefined) was run?
Its max response is -4.93%.

`COC1=C[C@@H]2[C@@H]3Cc4ccc(OC)c(O)c4[C@]2(CCN3C)CC1=O` was tested. Which outcome did it give?
Its outcome is “inactive”.

Which Potency does the source give for `Cc1c(N)nc([C@H](CC(N)=O)NC[C@@H](N)C(N)=O)nc1C(=O)N[C@H](C(=O)N[C@@H](C)[C@H](O)[C@@H](C)C(=O)N[C@@H](C(=O)NCCc1nc(-c2nc(C(=O)NCCC[S+](C)C)cs2)cs1)[C@@H](C)O)C(O[C@H]1O[C@H](CO)[C@H](O)[C@@H](O)[C@@H]1O[C@H]1O[C@H](CO)[C@@H](O)[C@H](OC(N)=O)[C@H]1O)c1cnc[nH]1` (some centres undefined) here?
The Potency was 1.18 µM (active).

How did the outcome turn out when `O=C1C=CC[C@@H]2[C@H]3CCCN4CCC[C@@H](CN12)[C@@H]34` was run?
Its outcome is “inactive”.
